Test results from PubChem BioAssay (Tox21).
Several values for one entry are separate records, joined by “and”; a condition that tells them apart may be missing. Equal entries are not always repeated. Records with an inconclusive call do not appear. A structure can be active in one record and inactive in another. Activity calls are given as the source filed them. Unless noted, calls come from the whole dose curve.

What was measured:
[1] = Nuclear factor erythroid 2-related factor 2/antioxidant responsive element (Nrf2/ARE) small molecule agonists: qHTS cell viability counter screen in human keratinocytes (AID 1919968; active = well fitted curve in the direction sought with a large enough effect in the repeat runs; an effect the other way counts as inactive or inconclusive; note: nearly all actives have a fitted effect of over 55% in size; note: potency is the fitted concentration of half-maximal effect)
How it was run: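 KeratinoSens cells (HaCaT keratinocytes stably carrying an ARE-luciferase reporter) were seeded at 1,500 cells/well and rested 5 h at 37 C/5% CO2. They were then exposed to compounds in DMSO for 23 h. Viability was read by CellTiter-Fluor fluorescence after 1 h.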

[2] = Nuclear factor erythroid 2-related factor 2/antioxidant responsive element (Nrf2/ARE) small molecule agonists: luciferase reporter gene qHTS assay in human keratinocytes (AID 1919969); note: nearly all actives have a fitted effect of over 35% in size
[3] = biological target: Gonadotropin-releasing hormone receptor (Homo sapiens) (UniProt P30968); assay: Human gonadotropin-releasing hormone receptor (GnRHR) small molecule agonists, calcium flux assay in GnRHR-HEK293 cells (AID 1920063); note: nearly all actives have a fitted effect of over 35% in size
Gonadotropin-releasing hormone receptor (Homo sapiens), sequence (P30968 whole entry, looked up): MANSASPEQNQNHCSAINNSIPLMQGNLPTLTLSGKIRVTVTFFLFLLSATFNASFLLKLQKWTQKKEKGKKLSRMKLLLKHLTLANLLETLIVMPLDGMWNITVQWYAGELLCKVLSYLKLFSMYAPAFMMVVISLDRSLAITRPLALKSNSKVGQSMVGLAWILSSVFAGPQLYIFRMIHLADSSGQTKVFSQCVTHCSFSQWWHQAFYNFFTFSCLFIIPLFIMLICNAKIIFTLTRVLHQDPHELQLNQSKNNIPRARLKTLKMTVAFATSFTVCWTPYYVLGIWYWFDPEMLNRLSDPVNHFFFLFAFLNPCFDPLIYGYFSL
How it was run: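 HEK293 cells stably expressing human GnRHR were plated 18 h at 37 °C, loaded with calcium dye 1 h at 37 °C, then given compound in agonist mode; fluorescence (Ex/Em 480/540) read kinetically for 3 min at 1 s intervals.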

[4] = biological target: KiSS-1 receptor (Homo sapiens) (UniProt Q969F8); assay: Human kisspeptin (KISS1R) small molecule agonists, calcium flux assay in KISS1R-HEK293 cells (AID 1920064; active = well fitted curve in the direction sought with a large enough effect in the repeat runs; an effect the other way counts as inactive or inconclusive)
KiSS-1 receptor (Homo sapiens), sequence (Q969F8 whole entry, looked up): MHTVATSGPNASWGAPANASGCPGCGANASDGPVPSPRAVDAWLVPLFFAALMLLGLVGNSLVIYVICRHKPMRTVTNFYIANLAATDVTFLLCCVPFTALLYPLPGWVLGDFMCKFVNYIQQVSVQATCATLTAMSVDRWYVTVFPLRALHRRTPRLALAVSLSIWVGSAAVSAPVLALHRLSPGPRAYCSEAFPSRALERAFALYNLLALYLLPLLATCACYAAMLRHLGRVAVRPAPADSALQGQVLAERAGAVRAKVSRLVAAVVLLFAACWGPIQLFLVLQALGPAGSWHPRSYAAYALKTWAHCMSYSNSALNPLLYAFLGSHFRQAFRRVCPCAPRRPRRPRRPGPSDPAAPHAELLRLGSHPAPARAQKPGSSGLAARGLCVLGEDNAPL
How it was run: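 HEK293 cells stably expressing human KISS1R were plated 18 h at 37 °C, loaded with calcium dye for 1 h at 37 °C, then given compound by pin tool. Fluorescence (Ex/Em 480/540) was read kinetically for 3 min.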

[5] = G protein-coupled receptor (GPCR) small molecule agonists, calcium flux assay: HEK293 wild type cell line counter screen (AID 1920065)
How it was run: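 Cells were plated and cultured 18 h at 37 C/5% CO2, then loaded with calcium dye for 1 h at 37 C. Compounds in DMSO were pin-transferred in agonist mode, and fluorescence (Ex/Em 480/540) was read kinetically for 3 min at 1 s intervals.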

[6] = p53 small molecule agonists, cell-based qHTS assay with human liver microsomes (AID 1963577)
How it was run: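 Fluorescence of the beta-lactamase reporter in p53RE-bla cells, detected with LiveBLAzer substrate (2 h, room temperature, dark), served as the read-out after 16 h compound exposure at 37 C with human liver microsomes and NADPH, each 0.5 mg/mL final.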

[7] = p53 small molecule agonists, cell-based qHTS assay with rat liver microsomes (AID 1963578)
How it was run: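 Cells carrying a p53 response element–beta-lactamase reporter were plated and rested 5 h, then dosed with compound in DMSO plus rat liver microsomes and NADPH, each at 0.5 mg/mL final. After 16 h at 37 C, LiveBLAzer substrate was added for 2 h.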

[8] = p53 small molecule agonists, cell-based qHTS assay with human liver microsomes: qHTS cell viability counter screen (AID 1963579); note: nearly all actives have a fitted effect of over 45% in size
How it was run: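 Cytotoxicity counter screen: p53RE-bla, 4,000 cells/well; 5 h settle, 37 C/5% CO2; cpd + HLM 0.5 mg/mL + NADPH 0.5 mg/mL (final); 16 h, 37 C; CellTiter-Glo, 30 min RT, luminescence.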

[9] = p53 small molecule agonists, cell-based qHTS assay with rat liver microsomes: qHTS cell viability counter screen (AID 1963580); note: nearly all actives have a fitted effect of over 45% in size
How it was run: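 p53RE-bla HCT-116 cells (4,000/well) rested 5 h at 37 C, then given Tox21 compounds in DMSO with rat liver microsomes (0.5 mg/mL final) plus NADPH (0.5 mg/mL final) for 16 h at 37 C. Viability read by CellTiter-Glo luminescence after 30 min at room temperature.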

[10] = p53 small molecule agonists, cell-based qHTS assay (AID 1963582; active = well fitted activation curve with a large enough effect in the signal ratio in the repeat runs, not every such curve was filed as active; the % refers to the signal ratio)
How it was run: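 p53RE-bla beta-lactamase reporter cells rested 5 h at 37 C/5% CO2, then received compounds in DMSO by pin transfer and were incubated 16 h at 37 C. LiveBLAzer B/G FRET substrate was loaded for 2 h at room temperature before fluorescence reading.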

[11] = biological target: 5-hydroxytryptamine receptor 2A (Homo sapiens) (UniProt P28223); assay: 5-hydroxytryptamine receptor 2A (HTR2A) small molecule antagonists, cell-based qHTS assay (AID 1963586); note: nearly all actives have a fitted effect of over 45% in size
5-hydroxytryptamine receptor 2A (Homo sapiens), sequence (P28223 whole entry, looked up): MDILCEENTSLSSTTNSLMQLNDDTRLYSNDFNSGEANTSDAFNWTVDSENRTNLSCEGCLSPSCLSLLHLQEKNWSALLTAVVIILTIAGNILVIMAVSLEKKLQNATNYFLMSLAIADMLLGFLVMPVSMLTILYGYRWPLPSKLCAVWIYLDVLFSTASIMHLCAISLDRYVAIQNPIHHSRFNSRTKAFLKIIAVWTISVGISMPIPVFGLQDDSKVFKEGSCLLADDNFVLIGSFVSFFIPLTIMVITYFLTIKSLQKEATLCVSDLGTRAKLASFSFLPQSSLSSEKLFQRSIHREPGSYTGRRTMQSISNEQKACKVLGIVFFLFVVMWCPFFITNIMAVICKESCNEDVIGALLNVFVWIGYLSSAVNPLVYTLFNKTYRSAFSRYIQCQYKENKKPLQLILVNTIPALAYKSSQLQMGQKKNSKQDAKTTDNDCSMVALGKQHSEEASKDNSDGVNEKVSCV
How it was run: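 Antagonist-mode intracellular calcium assay: DOI (4 nM) added after 5 min compound pre-incubation at room temperature to dye-loaded HTR2A-CHO cells. Fluorescence followed for 3 min, sampled every second.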

[12] = biological target: 5-hydroxytryptamine receptor 2A (Homo sapiens) (UniProt P28223); assay: 5-hydroxytryptamine receptor 2A (HTR2A) small molecule agonists, cell-based qHTS assay (AID 1963587); note: nearly all actives have a fitted effect of over 30% in size
How it was run: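 HTR2A-CHO cells, plated 18 h at 37 C/5% CO2, dye-loaded 1 h at 37 C; compounds in DMSO added by pin tool (agonist mode). Intracellular calcium flux read as kinetic fluorescence on FDSS over 2 min at 1 s intervals.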

[13] = biological target: Muscarinic acetylcholine receptor M1 (Homo sapiens) (UniProt P11229); assay: Cholinergic receptor muscarinic 1 (CHRM1) small molecule antagonists, cell-based qHTS assay (AID 1963588); note: nearly all actives have a fitted effect of over 40% in size; note: potency is the fitted concentration of half-maximal effect
Muscarinic acetylcholine receptor M1 (Homo sapiens), sequence (P11229 whole entry, looked up): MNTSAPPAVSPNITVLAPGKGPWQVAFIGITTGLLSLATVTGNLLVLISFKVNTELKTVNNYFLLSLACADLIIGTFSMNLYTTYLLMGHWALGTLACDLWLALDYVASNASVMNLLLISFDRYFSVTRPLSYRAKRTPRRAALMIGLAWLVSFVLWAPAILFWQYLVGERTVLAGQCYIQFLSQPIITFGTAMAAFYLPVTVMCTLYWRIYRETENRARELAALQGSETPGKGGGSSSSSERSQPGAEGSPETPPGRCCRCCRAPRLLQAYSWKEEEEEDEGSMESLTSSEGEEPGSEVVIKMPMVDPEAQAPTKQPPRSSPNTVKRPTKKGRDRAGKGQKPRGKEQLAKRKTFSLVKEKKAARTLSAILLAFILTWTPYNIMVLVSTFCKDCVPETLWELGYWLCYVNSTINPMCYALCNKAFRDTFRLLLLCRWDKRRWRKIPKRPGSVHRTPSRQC
How it was run: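 CHRM1-CHO calcium-flux assay, antagonist mode. Cells were seeded 18 h, dye-loaded 1 h at 37 C and given compound for 5 min at RT, then acetylcholine was added at 50nM. FDSS fluorescence was read 3 min; 15 concentrations, three runs.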

[14] = biological target: Muscarinic acetylcholine receptor M1 (Homo sapiens) (UniProt P11229); assay: Cholinergic receptor muscarinic 1 (CHRM1) small molecule agonists, cell-based qHTS assay (AID 1963589); note: nearly all actives have a fitted effect of over 35% in size
How it was run: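 CHO cells stably expressing human CHRM1, seeded 18 h at 37 C/5% CO2, dye-loaded 1 h at 37 C, then given compound in agonist mode; intracellular calcium fluorescence read kinetically at 1 s intervals. Fifteen concentrations, three independent runs.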

[15] = cAMP Responsive Elements (CRE) small molecule agonists, cell-based qHTS assay (AID 1963590)
How it was run: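 CRE-bla HEK 293T cells in DMEM with 10% dialyzed FBS, NEAA, pyruvate and 25 mM HEPES were plated 18 h at 37 C/5% CO2, then exposed to compounds in DMSO for 3 h before LiveBLAzer B/G FRET substrate addition.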

[16] = cAMP Responsive Elements (CRE) small molecule antagonists, cell-based qHTS assay (AID 1963591; active = well fitted inhibition curve with a large enough effect in the signal ratio in the repeat runs, not every such curve was filed as active; the % refers to the signal ratio)
How it was run: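 CRE-bla HEK293T cells were plated 18 h at 37 °C/5% CO2, pinned with compound in DMSO, then stimulated with NKH477 at 0.25 uM final for 3 h. LiveBLAzer B/G FRET substrate was added and plates incubated 2 h at room temperature.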

[17] = biological target: Beta-2 adrenergic receptor (Homo sapiens) (UniProt P07550); assay: Adrenergic beta2 receptor (ADRB2) small molecule antagonists, cell-based qHTS assay (AID 1963592); note: series mostly up to about 92 µM; nearly all actives have a fitted effect of over 50% in size
Beta-2 adrenergic receptor (Homo sapiens), sequence (P07550 whole entry, looked up): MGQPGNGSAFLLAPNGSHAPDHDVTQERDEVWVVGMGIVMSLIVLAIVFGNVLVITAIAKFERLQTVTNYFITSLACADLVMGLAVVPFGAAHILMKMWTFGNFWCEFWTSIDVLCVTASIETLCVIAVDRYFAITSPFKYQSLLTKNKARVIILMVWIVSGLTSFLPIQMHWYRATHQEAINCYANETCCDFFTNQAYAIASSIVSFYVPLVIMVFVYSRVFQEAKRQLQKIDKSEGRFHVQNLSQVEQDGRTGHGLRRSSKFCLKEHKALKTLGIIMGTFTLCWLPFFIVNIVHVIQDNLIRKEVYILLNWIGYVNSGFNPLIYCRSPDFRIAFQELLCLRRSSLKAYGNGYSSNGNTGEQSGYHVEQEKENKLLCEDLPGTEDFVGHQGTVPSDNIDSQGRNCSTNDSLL
How it was run: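 Cells (CHO, stable ADRB2 overexpression) incubated 18-20hr at 37C; compounds added from DMSO; agonist mix (1nM isoproterenol, 100uM IBMX, 25uM Ro-20-1724) added; 0.5hr RT; d2-cAMP and anti-cAMP-cryptate added; 1hr RT; 665/615 nm read.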

[18] = biological target: D(2) dopamine receptor (Homo sapiens) (UniProt P14416); assay: Dopamine D2 receptor (DRD2) small molecule agonists, cell-based qHTS assay (AID 1963594); note: nearly all actives have a fitted effect of over 35% in size
D(2) dopamine receptor (Homo sapiens), sequence (P14416 whole entry, looked up): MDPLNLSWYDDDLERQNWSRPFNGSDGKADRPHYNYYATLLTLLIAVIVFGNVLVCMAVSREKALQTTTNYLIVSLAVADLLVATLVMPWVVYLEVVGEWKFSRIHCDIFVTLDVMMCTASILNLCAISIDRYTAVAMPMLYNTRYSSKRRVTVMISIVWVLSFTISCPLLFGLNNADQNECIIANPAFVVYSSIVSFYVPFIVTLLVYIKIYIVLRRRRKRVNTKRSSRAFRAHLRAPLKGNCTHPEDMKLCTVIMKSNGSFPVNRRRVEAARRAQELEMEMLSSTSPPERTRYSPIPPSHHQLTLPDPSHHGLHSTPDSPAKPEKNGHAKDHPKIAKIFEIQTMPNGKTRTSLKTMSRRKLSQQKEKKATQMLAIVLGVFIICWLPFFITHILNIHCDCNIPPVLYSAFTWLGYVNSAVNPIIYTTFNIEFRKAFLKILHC
How it was run: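 HEK293 cells stably expressing DRD2 were cultured 24 h at 37 C, then given Ro20-1724 (0.1 mM final) and compounds for 10 min at room temperature. NKH477 (200nM) was then added for 30 min. cAMP was read by HTRF.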

[19] = biological target: D(2) dopamine receptor (Homo sapiens) (UniProt P14416); assay: Dopamine D2 receptor (DRD2) small molecule antagonists, cell-based qHTS assay (AID 1963595; active = well fitted inhibition curve with a large enough effect in the signal ratio in the repeat runs, with a control signal flat; the % refers to the signal ratio; note: potency is the fitted concentration of half-maximal effect)
How it was run: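 Antagonism was scored as restored cAMP in HEK293-DRD2 cells. These cells were stimulated with 200 nM NKH477 and 12 nM quinpirole for 30 min at room temperature, in the presence of 0.1 mM Ro20-1724.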

[20] = p53 small molecule agonists, cell-based qHTS assay: qHTS cell viability counter screen (AID 1963581); note: nearly all actives have a fitted effect of over 45% in size
How it was run: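 p53RE-bla HCT-116 cells were exposed to compounds for 16 h at 37 C; after the beta-lactamase FRET read in the same wells, CellTiter-Glo was added and luminescence (intracellular ATP) read after 30 min at room temperature.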
% is set by controls: 0 for no effect and ±100 for the full control effect.

Cc1onc(-c2ccccc2)c1C(=O)Cl
inactive: Potency [1] | Potency [2] | Potency [3] | Potency [4] | Potency [5] | Potency [6] | Potency [7] | Potency [8] | Potency [9] | Potency [10] | Potency [11] | Potency [12] | Potency [13] | Potency [14] | Potency [15] | Potency [16] | Potency [17] | Potency [18] | Potency [19]

Clc1ccccc1C(c1ccccc1)(c1ccccc1)n1ccnc1
inactive: Potency [2] | Potency [3] | Potency [4] | Potency [5] | Potency [6] | Potency [7] | Potency [8] | Potency [9] | Potency [10] | Potency [17]
active: Potency [1] 30.6 µM | Potency [19] 61.1 µM

CC(C)CCOC(=O)c1ccccc1
inactive: Potency [1] | Potency [2] | Potency [3] | Potency [4] | Potency [5] | Potency [6] | Potency [7] | Potency [8] | Potency [9] | Potency [10] | Potency [11] | Potency [12] | Potency [13] | Potency [14] | Potency [16] | Potency [17] | Potency [18] | Potency [19]

COC(C)(C)CCO
inactive: Potency [1] | Potency [2] | Potency [3] | Potency [4] | Potency [5] | Potency [6] | Potency [7] | Potency [8] | Potency [20] | Potency [10] | Potency [11] | Potency [12] | Potency [13] | Potency [14] | Potency [15] | Potency [16] | Potency [17] | Potency [18]

CCCOCCO
inactive and 12.5 nM (active): Potency [13]
inactive: Potency [1] | Potency [2] | Potency [3] | Potency [4] | Potency [5] | Potency [6] | Potency [7] | Potency [8] | Potency [9] | Potency [10] | Potency [11] | Potency [12] | Potency [14] | Potency [15] | Potency [16] | Potency [18] | Potency [19]

O=C(O)Cc1cccc(-c2cc(CCCCCCc3ccc(O[C@H]4O[C@H](CO)[C@@H](O)[C@H](O)[C@@H]4O)c(-c4cccc(CC(=O)O)c4)c3)ccc2O[C@H]2O[C@H](CO)[C@@H](O)[C@H](O)[C@@H]2O)c1
inactive: activity change, negative = cytotoxicity [1] -1.5% [at 0.349 µM] | activity, positive = activation [2] -5.74% [at 0.349 µM] | activity change [3] -0.17% [at 0.217 µM, stronger effect = higher value] | activation [4] -0.687% [at 0.29 µM] | activation [5] -0.122% [at 0.217 µM] | activation [6] -2.66% [at 0.249 µM] | activation [7] 1.81% [at 0.249 µM] | activity change, negative = cytotoxicity [8] 0.362% [at 0.249 µM] | activity change, negative = cytotoxicity [9] 2.63% [at 0.249 µM] | activation [10] -0.0536% [at 0.249 µM] | activation [12] 17.6% [at 0.292 µM] | activity, negative = inhibition [13] 12.9% [at 0.232 µM] | activation [15] 1% [at 0.349 µM] | activity change, negative = inhibition [16] -10.4% [at 0.349 µM] | activity change, negative = inhibition [17] 2.66% [at 0.349 µM] | activation [18] -1.23% [at 0.349 µM]

COc1cc(C(=S)N2CCOCC2)ccc1O
inactive: Potency [1] | Potency [2] | Potency [3] | Potency [4] | Potency [5] | Potency [6] | Potency [7] | Potency [8] | Potency [9] | Potency [10] | Potency [11] | Potency [12] | Potency [13] | Potency [14] | Potency [16] | Potency [17] | Potency [18] | Potency [19]
